# Measured values: PubChem BioAssay
# The source made the active and inactive calls. Unless noted, no rule for the calls is given here.
# How the values were obtained:
# [1] = anti-His antibody binders, primary screen, artefact control for SMM control protein annotation, biochemical, small-molecule microarray, 635 nm fluorescence (AID 1128); conditions: anti-His Alexa647 antibody binding, higher = more signal;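 also: score merges feature fluorescence with signal-to-noise for each printed compound spot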
# [2] = system: Human papillomavirus type 1a E7 protein (residues 1-88); experiment: HPV1a E7 small-molecule binders, primary screen, biochemical, small-molecule microarray, residues 1-88, 635 nm (AID 1129); conditions: small-molecule microarray binding, fluorescence 635 nm; higher = more signal
# [3] = biological target: Focal adhesion kinase 1 (Homo sapiens) (UniProt Q05397); experiment: small-molecule microarray binders of FAK, primary screen, biochemical, 635/667 nm fluorescence, BSA, DTT (AID 1130); conditions: PTK2 binding, 635 nm fluorescence, higher = more signal;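 also: composite of spot emission at 667 nm and signal to noise over triplicate slides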
# [4] = system: Fibrinogen (Alexa647-labelled); experiment: fibrinogen binders on compound microarrays, profiling panel, artefact control for SMM control-protein annotation, biochemical, small-molecule microarray, 635/667 nm fluorescence (AID 1131); conditions: fibrinogen-A647 binding fluorescence, higher = more signal;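 also: z-score merges 667 nm fluorescence with per-spot signal-to-noise over triplicate slides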
# [5] = biological target: Follistatin (Homo sapiens) (UniProt P19883); experiment: follistatin binders on small-molecule microarrays, primary screen, biochemical, small-molecule microarray, 635/667 nm fluorescence (AID 1132); conditions: FST binding, 635 nm fluorescence, higher = more signal
# [6] = biological target: Fibroblast growth factor 2 (Homo sapiens) (UniProt P09038); experiment: FGF2 binders on small-molecule microarrays, primary screen, biochemical, small-molecule microarray, 635/667 nm fluorescence (AID 1133); conditions: small-molecule microarray binding, FGF2, fluorescence 635/667; higher = more signal
# [7] = mitochondrial membrane potential change in A549 cells, profiling panel, cell-based, JC-1 fluorescence, basal, 24 h, 100 nL (AID 1138); conditions: higher = more signal;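 also: A549 lung adenocarcinoma cells under basal conditions with no added stimulus; test concentration not given here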
# [8] = system: Lefty1; experiment: Lefty1 binders on small-molecule microarrays, primary screen, biochemical, small-molecule microarray, 635/667 nm fluorescence (AID 1139); conditions: small-molecule microarray binding, fluorescence 635/667; higher = more signal
# [9] = system: wheat germ agglutinin (Triticum aestivum), Alexa647-labelled; experiment: wheat germ agglutinin binders on compound microarrays, profiling panel, artefact control for SMM control-protein annotation, biochemical, small-molecule microarray, 635/667 nm fluorescence (AID 1140); conditions: WGA-A647 binding, 635 nm fluorescence, higher = more signal;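 also: score merges 667 nm feature emission with signal to noise over triplicate slides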
# [10] = biological target: Luciferin 4-monooxygenase (Photinus pyralis) (UniProt P08659); experiment: firefly luciferase enzyme inhibitors, primary screen, biochemical, luminescence, purified enzyme, 2006 set (AID 1141); conditions: SteadyGlo luminescence, 30 min, higher = more signal, called active from +8 up or from −8 down;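 also: cell-free assay with purified firefly luciferase at 100 ng per well in PBS; test concentration not given here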
# [11] = system: Wnt5a (protein binding on small-molecule microarray); experiment: Wnt5a binders on small-molecule microarray, primary screen, biophysical, 635/667 nm fluorescence (AID 1142); conditions: 635 nm fluorescence, higher = more signal;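 also: fluorescence read at 667 nm with signal to noise per printed feature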
# [12] = cell viability in Huh7 cells, primary screen, cytotoxicity control for HCV replication inhibitor project, CellTiter-Glo luminescence, basal, 48 h (AID 1143); conditions: Huh7 HCV replicon, higher = more signal, called active from +8 up or from −8 down;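 also: Huh7 hepatoma cells carrying a hepatitis C replication reporter with no stimulus; test concentration not given here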
# [13] = P. aeruginosa biofilm formation inhibitors, primary screen, PAO1 strain, BacTiter-Glo luminescence, LB-PBS (AID 1144); conditions: 12 h, higher = more signal
# [14] = CREB reporter modulators without forskolin, primary screen, cell-based, PC12, CRE-LacZ reporter, unstimulated (AID 1145); conditions: no forskolin, luminescence, 4.5 h, higher = more signal, called active from +8 up or from −8 down
# [15] = CREB reporter modulators under forskolin, primary screen, cell-based, PC12, CRE-LacZ reporter, forskolin-stimulated (AID 1146); conditions: luminescence, 4.5 h, higher = more signal, called active from +8 up or from −8 down;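 also: PC12 cells with 6xCRE LacZ reporter stimulated by forskolin 10 µM; beta-galactosidase reporter signal reflecting CREB driven transcription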
# [16] = biological target: Streptavidin (Streptomyces avidinii) (UniProt P22629); experiment: streptavidin binders on small-molecule microarray, primary screen, artefact control for SMM compound annotation, biophysical, 635/667 nm fluorescence (AID 1147); conditions: streptavidin binding, higher = more signal;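 also: signal reflects streptavidin binding to arrayed compounds as a control protein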
# [17] = small-molecule binders of probe aInhba, primary screen, biochemical, small-molecule microarray, 635/667 nm fluorescence (AID 1148); conditions: higher = more signal;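 also: score merges 667nm spot fluorescence with signal-to-noise for antibody binding to printed compounds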
# [18] = biological target: Torsin-1A (Homo sapiens) (UniProt O14656); experiment: torsin A binders from cell lysate, primary screen, small-molecule microarray, wild-type, 635/667 nm (AID 1149); conditions: COS7 hTOR1A-WT lysate, 635 nm fluorescence, higher = more signal
# [19] = biological target: Torsin-1A (Homo sapiens) (UniProt O14656); experiment: small-molecule binders of mutant TOR1A in lysate, primary screen, cell lysate, small-molecule microarray, COS7 lysate, 635/667 nm fluorescence (AID 1150); conditions: COS7 hTOR1A mutant lysate, 635 nm fluorescence, higher = more signal;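 also: score pools 667 nm emission and signal to noise measuring lysate protein binding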
# [20] = system: Sonic hedgehog protein (Shh); experiment: small-molecule binders of Shh protein, primary screen, biochemical, small-molecule microarray, 635/667 nm fluorescence (AID 1151); conditions: small-molecule microarray binding, 635 nm fluorescence; higher = more signal;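 also: Shh protein binding to compounds spotted on small-molecule microarray slides; score combines spot fluorescence intensity with signal-to-noise across triplicate slides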
# Chain of Luciferin 4-monooxygenase (Photinus pyralis) (P08659 whole entry, looked up): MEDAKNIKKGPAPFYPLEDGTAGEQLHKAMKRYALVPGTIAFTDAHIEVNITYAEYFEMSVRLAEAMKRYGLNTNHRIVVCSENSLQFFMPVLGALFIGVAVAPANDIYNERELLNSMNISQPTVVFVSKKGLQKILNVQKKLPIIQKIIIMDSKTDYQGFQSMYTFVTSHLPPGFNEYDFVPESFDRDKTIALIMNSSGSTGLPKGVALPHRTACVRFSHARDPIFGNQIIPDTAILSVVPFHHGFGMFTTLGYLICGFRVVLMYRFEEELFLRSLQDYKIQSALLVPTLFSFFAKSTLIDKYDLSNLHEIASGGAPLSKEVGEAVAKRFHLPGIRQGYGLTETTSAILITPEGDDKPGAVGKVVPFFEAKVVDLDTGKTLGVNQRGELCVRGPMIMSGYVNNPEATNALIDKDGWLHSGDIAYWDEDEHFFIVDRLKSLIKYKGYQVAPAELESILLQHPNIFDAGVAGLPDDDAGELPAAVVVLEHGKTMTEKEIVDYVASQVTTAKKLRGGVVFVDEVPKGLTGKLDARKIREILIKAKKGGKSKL
# Chain of Follistatin (Homo sapiens) (P19883 whole entry, looked up): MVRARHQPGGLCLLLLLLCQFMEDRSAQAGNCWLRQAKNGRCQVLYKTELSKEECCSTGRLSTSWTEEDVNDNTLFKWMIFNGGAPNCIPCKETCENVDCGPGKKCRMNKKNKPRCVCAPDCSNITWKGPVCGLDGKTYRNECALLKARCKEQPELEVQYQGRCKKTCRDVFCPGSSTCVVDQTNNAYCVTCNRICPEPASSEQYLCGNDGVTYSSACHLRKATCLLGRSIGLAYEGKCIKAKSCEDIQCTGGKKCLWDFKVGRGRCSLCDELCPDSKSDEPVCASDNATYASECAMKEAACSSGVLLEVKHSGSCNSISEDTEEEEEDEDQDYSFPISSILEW
# Chain of Streptavidin (Streptomyces avidinii) (P22629 whole entry, looked up): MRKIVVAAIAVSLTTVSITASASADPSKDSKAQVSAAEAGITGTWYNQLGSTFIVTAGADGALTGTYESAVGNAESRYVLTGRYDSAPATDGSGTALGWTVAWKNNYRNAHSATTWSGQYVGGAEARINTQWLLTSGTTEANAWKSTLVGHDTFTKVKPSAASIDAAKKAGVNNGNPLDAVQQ
# Chain of Focal adhesion kinase 1 (Homo sapiens) (Q05397 whole entry, looked up): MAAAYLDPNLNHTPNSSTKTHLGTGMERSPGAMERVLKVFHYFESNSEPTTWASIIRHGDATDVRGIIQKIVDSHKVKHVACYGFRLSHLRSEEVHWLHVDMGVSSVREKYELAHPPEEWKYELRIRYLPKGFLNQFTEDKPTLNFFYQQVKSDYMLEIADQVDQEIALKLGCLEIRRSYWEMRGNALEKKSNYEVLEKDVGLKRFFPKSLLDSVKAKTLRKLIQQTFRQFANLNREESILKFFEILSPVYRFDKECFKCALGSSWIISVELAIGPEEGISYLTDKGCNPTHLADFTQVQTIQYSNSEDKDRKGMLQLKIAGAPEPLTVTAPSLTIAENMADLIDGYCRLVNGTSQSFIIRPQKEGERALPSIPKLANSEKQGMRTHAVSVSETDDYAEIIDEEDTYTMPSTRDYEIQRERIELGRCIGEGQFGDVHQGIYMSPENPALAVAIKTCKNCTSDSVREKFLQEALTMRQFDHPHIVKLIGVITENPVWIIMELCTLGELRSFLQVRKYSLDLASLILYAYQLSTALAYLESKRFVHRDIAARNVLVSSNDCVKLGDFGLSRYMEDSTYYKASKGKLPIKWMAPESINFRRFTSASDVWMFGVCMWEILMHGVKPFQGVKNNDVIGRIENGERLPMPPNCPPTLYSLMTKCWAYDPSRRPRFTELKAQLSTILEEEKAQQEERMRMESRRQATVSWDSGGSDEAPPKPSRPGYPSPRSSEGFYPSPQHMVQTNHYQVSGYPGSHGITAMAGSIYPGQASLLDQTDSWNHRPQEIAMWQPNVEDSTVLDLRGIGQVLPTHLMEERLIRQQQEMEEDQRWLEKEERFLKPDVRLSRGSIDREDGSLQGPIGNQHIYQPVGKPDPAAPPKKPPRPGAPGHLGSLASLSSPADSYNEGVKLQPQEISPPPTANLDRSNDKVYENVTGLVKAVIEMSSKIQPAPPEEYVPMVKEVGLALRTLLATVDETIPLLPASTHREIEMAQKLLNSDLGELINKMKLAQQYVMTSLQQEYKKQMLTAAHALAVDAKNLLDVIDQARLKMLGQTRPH
# Chain of Torsin-1A (Homo sapiens) (O14656 whole entry, looked up): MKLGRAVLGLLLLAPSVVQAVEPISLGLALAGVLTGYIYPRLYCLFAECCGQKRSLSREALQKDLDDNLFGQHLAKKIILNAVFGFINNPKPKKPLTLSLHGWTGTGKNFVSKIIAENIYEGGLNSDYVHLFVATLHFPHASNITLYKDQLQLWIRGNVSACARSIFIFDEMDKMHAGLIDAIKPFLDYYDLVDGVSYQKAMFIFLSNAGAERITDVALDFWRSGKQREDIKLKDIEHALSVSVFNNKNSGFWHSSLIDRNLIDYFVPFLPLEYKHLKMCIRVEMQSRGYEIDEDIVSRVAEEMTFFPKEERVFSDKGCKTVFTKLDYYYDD
# Chain of Fibroblast growth factor 2 (Homo sapiens) (P09038 whole entry, looked up): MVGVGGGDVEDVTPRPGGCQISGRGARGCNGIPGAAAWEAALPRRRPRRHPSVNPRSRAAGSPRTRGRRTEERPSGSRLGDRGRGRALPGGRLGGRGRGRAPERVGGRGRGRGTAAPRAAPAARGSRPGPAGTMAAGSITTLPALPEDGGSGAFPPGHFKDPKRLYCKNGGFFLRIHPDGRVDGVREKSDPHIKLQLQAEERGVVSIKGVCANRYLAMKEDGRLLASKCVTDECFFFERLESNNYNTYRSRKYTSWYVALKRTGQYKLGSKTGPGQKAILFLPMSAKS
SMILES,composite z-score [1],composite z-score [2],composite z-score [3],composite z-score [4],composite z-score [5],composite z-score [6],z-score [7],composite z-score [8],composite z-score [9],z-score [10],composite z-score [11],z-score [12],z-score [13],z-score [14],z-score [15],composite z-score [16],composite z-score [17],composite z-score [18],composite z-score [19],composite z-score [20]
COCCCNC(=O)[C@]1(Cc2ccccc2N=[N+]=[N-])N=C(c2ccc(OCCCO)cc2)O[C@@H]1c1ccccc1N=[N+]=[N-],2.22,1.19,0.356,0.983,0.778,-0.165,-0.214,-0.252,0.676,-3.27 (inactive),0.497,-4.87 (inactive),0.524 (inactive),0.432 (inactive),-1.98 (inactive),1.25,-0.0011,0.238,0.605,-0.973
CCCc1cccc(=O)o1,0.439,0.799,0.106,0.915,0.793,0.223,0.352,0.614,0.782,2.08 (inactive),0.0303,-1.62 (inactive),-0.848 (inactive),-0.574 (inactive),0.646 (inactive),0.216,-0.128,1.08,0.5,0.542
COc1cc(CO)cc(I)c1O[C@H]1C=C(C(=O)NCCO)C[C@@H](N(CC2CCCCC2)C(=O)c2ccc(C(F)(F)F)cc2)[C@@H]1O,0.0463,0.621,0.0469,0.367,0.578,0.12,0.53,0.784,0.193,-0.795 (inactive),-0.0143,-0.494 (inactive),-0.312 (inactive),2.57 (inactive),-1.22 (inactive),-0.0411,-0.0403,0.0494,0.0547,1.23
C=C(/C=C/CNS(=O)(=O)c1ccc(C)cc1)[C@H](O)[C@H]1CCCN1S(=O)(=O)c1ccccc1[N+](=O)[O-],-0.394,0.237,0.0627,0.53,0.933,0.891,0.381,0.887,0.299,-0.83 (inactive),0.118,-1.58 (inactive),1.01 (inactive),6.84 (inactive),-1.17 (inactive),0.337,-0.0791,0.361,0.388,0.758
COc1ccc([Si](C)(C)[C@H]2[C@H](CCO)O[C@@]3(C(=O)N(Cc4cccc(N5CCCCC5=O)c4)c4ccccc43)[C@@H]2C)cc1,1.16,1.15,0.362,0.848,1.26,0.403,0.589,1.06,0.418,-1.34 (inactive),0.416,-7.87 (inactive),-1.05 (inactive),2.39 (inactive),-1.82 (inactive),0.569,-0.116,-0.0387,0.299,1.5
COc1ccc(C#Cc2ccc3c(c2)[C@]2(C(=O)N3)[C@H](C(=O)N3CCc4cc(OC)c(OC)cc4C3)[C@H]3C(=O)O[C@H](c4ccccc4)[C@H](c4ccccc4)N3[C@@H]2c2ccc(O)cc2)cc1,1.5,1.2,0.735,0.924,0.896,0.465,-1.47,0.374,0.0376,-0.716 (inactive),0.219,-0.59 (inactive),-1.01 (inactive),-0.141 (inactive),-1.02 (inactive),1.04,-0.121,1.03,0.199,0.466
COC(=O)[C@]1(CCS(=O)(=O)c2ccccc2)N=C(c2ccc(OCCCO)cc2)O[C@@H]1c1ccccc1CN=[N+]=[N-],1.15,1.23,1.34,0.954,1.35,0.807,0.332,0.293,0.528,-0.587 (inactive),0.419,-4.23 (inactive),-0.32 (inactive),1.73 (inactive),-1.37 (inactive),0.379,0.0655,1.33,0.69,0.738
CC(C)CN1C(=O)[C@@]2(Cc3ccccc31)c1ccccc1C(=O)N(Cc1ccccc1C(F)(F)F)[C@H]2c1ccc(CO)cc1,-0.372,-1.18,-0.315,-0.921,-0.596,-0.425,0.39,0.636,-0.0876,1.11 (inactive),-0.331,-2.54 (inactive),-1.53 (inactive),0.0655 (inactive),-0.416 (inactive),-0.0961,-0.182,-2.38,-0.727,-0.875
CCOC(=CC(=O)OC)CC(O)c1cccc(Cl)c1 (stereo not given),1.83,1.15,0.702,-0.76,-0.23,-0.745,1.32,-0.417,1.22,-0.135 (inactive),-0.256,-3.84 (inactive),0.114 (inactive),0.584 (inactive),-0.216 (inactive),-0.668,-0.204,1.31,0.522,-0.41
